Bioassay records (PubChem)
Caspase-1 inhib = qHTS Assay for Allosteric/Competitive Inhibitors of Caspase-1. Caspase-1 enzyme, Ac-WEHD-AFC fluorogenic rate. Potency, µM (top dose mostly 57.5 µM), for the others: at the highest dose activity change, negative = inhibition, usual class: inhibitors. 75,000 tested, 0.03% active. AID 900, 2007;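 also: plate controls were vehicle for no effect and no substrate for full effect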
ERK AVP inh = qHTS Assay for Inhibitors of the ERK Signaling Pathway using a Homogeneous Screening Assay; 72,000 tested, 0.99% active; HEK293-V1b, vasopressin-stimulated pERK AlphaScreen; AID 995, 2007; Potency, µM (top dose mostly 57.5 µM), for inactives: top-dose activity, negative = inhibition, usual class: inhibitors; also: % is scaled to controls: 0 for no effect and ±100 for the full control effect; nearly all actives have a fitted effect of over 55% in size
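Overnight-seeded V1b-HEK293 cells in 1% FBS got compound, then vasopressin (25 nM final, 5 min, 37C), then lysis buffer. AlphaScreen detection of phospho-ERK; activity normalized to basal and full-stimulation controls.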
HEK293 cAMP cs = qHTS Assay for Agonists of the Thyroid Stimulating Hormone Receptor: Activators of Intracellular cAMP Concentrations in Parental HEK 293 | parental HEK293 CNG cAMP sensor, membrane potential fluorescence | AID 938, 2007 | Potency, µM (titrated, usually from 57.1 µM), for the others: top-dose activation, most hits filed as activators | 73,000 tested, 2.5% active; also: % of control where 0% means no effect; nearly all actives have a fitted effect of over 55% in size
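Parental HEK 293 cells stably expressing a modified CNG channel (no TSHR) report cAMP rise as membrane depolarization. Membrane potential dye with 100 uM RO 20-1724 was loaded for 60 min at room temperature, then compound added for 30 min; fluorescence read at 590 nm.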
GBA activity = Glucocerebrosidase; Lysosomal acid glucosylceramidase (Homo sapiens), P04062; purified enzyme, resorufin glucoside fluorescence (screen aimed at inhibitors), 20 min; Potency, µM; 48,000 tested, 1.1% active; AID 360, 2006; in the data active = potency below about 15 µM; inconclusive = mostly about 16 µM to 33 µM;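 also: the screen sought inhibitors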
Target sequence (P04062 whole entry, looked up): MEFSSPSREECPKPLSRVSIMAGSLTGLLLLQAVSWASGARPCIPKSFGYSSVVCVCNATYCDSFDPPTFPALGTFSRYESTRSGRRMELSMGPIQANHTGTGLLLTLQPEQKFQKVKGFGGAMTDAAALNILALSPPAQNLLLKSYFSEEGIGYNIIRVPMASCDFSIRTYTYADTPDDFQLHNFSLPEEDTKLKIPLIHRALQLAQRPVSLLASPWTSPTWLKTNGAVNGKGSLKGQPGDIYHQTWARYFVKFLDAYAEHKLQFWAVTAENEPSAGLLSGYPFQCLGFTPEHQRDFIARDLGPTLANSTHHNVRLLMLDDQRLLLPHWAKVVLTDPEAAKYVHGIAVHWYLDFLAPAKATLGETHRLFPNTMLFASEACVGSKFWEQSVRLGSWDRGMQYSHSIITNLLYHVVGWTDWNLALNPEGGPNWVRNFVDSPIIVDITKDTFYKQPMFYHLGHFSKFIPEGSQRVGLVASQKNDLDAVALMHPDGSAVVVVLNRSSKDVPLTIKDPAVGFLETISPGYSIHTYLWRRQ
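Normal human glucocerebrosidase (0.2 nM final) was assayed with resorufin β-D-glucopyranoside (30 uM final) in 50mM citric acid/KH2PO4, 10mM sodium taurocholate, 0.01% tween-20, pH 5.9. Compounds were titrated; fluorescence (Ex 548, Em 600) read after 20 min at RT.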
Casp7 inh = qHTS Assay for Allosteric/Competitive Inhibitors of Caspase-7; recombinant caspase-7, Ac-DEVD-AFC fluorescence rate; 75,000 tested, 0.02% active; AID 889, 2007; Potency, µM (highest dose often 57.5 µM), without a hit: top-dose activity change, negative = inhibition, actives largely listed as inhibitors; P55210; active = well fitted inhibition curve with a large enough effect in the main read-out, with a control signal flat, not every such curve was filed as active; inconclusive = small, poorly fitted or top-dose-only effect, or a change in a side signal; also: % of control where 0% means no effect
TSHR agonist = qHTS Assay for Agonists of the Thyroid Stimulating Hormone Receptor; Thyrotropin receptor (Homo sapiens), P16473; HEK293-CNG-TSHR cells (CNG channel as cAMP sensor), membrane potential dye, cAMP; Potency, µM (top dose mostly 57.1 µM), for the others: at the top dose activation, usual class: activators; 73,000 tested, 0.48% active; AID 926, 2007; active = well fitted activation curve with a large enough effect in the main read-out, with a control signal flat, not every such curve was filed as active; inconclusive = small, poorly fitted or top-dose-only effect, or a change in a side signal; inactive = no such curve, though single readings can be large or run the other way; % of control where 0% means no effect;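 also: the control signal comes from parental cells without the receptor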
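HEK 293 cells stably expressing TSHR and a modified CNG channel, with CNG-only parental cells as counterscreen, were preloaded 60 min at room temperature with membrane potential dye containing 100 uM RO 20-1724. Compound exposure was 30 min, and depolarization was read as fluorescence at 590 nm.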
Active calls of the source: *; i = inactive; u = inconclusive; x = no result shown; [ ] = dose if it differs, or a comment. Most compounds without a hit are left out; they make up all but 4.5% or so of the library. Unless noted, calls follow the shape of the dose curve; as a rule, active = well fitted curve in the direction sought with a large enough effect; inconclusive = small, poorly fitted or top-dose-only effect, or another doubt; inactive = no such curve, though single readings can be large; an effect the other way counts as inactive or inconclusive. Potency is read from the fitted curve at half-maximal effect.

SMILES	Caspase-1 inhib	ERK AVP inh	HEK293 cAMP cs	GBA activity	Casp7 inh	TSHR agonist
O=C1C(Cl)=C(NCCN2CCOCC2)C(=O)c2ncccc21	6.3µM*	-77%	-14%	x	-15%	-7%
CC(=O)c1c(O)c(C)c(O)c2c1OC1=CC(=O)[C@H](C(C)=O)C(=O)[C@]12C	x	x	2%	x	x	2%
CCc1c(O)nc(SCC(=O)Nc2ccc3c(c2)CCC3)[nH]c1=O	-3%	-25%	25µM*	>77	2%	u
Cc1cccc(CNc2ccnc(-c3cccc(NS(C)(=O)=O)c3)n2)c1	0%	13µM*	-2%	x	-1%	27%
Cc1ccc(OCc2nc(C#N)c(NCc3ccc4c(c3)OCO4)o2)cc1	-3%	u	16µM*	>77	-3%	u
CN(C)Cc1cc(C(C)(C)C)ccc1-c1ccc(C(C)(C)C)cc1CN(C)C	0%[11.5 µM]	12%[11.5 µM]	-7%[11.4 µM]	x	-3%[11.5 µM]	0%[11.4 µM]
C=C[C@]1(C)CC(=O)[C@@]2(O)[C@@]3(C)C(O)CCC(C)(C)C3C(O)C(OC(C)=O)[C@@]2(C)O1 (stereo not given in full)	-1%	u	x	x	1%	x
COc1cc(C)c2c(=O)cc(-c3ccccc3)oc2c1	-9%	-1%	x	x	-2%	x
Cc1cc(C)c2nc(SCC(=O)N3CCCCC3)c(C#N)cc2c1	1%	-4%	u	>77	-1%	u
N#CCCn1c(=O)c(-c2cc(F)cc(F)c2)nc2cnc(N3CCOCC3)nc21	x	15%	18%	x	u	3%
Cc1ccc(NC(=O)CSc2nnc(-c3ccc(S(=O)(=O)N4CCOCC4)cc3)n2C)cc1	-1%	25%	-4%	>77	0%	-4%
COc1ccc(Nc2nc(N3CCCC3)nc3ccccc23)c(OC)c1	-2%	-10%	u	3.4*	0%	u
Nn1c(SCC(=O)NC2CCCCC2)nnc1-c1ccccc1	0%	-7%	7%	>77	2%	-1%
c1cnc(N2CCN(c3ncnc4c3oc3ccccc34)CC2)nc1	-2%	-11%	24%	5.7*	-1%	x
CCOC(=O)C1CCCN(C(=O)N2CCOCC2)C1 (stereo not given)	-1%	-27%	11%[11.4 µM]	x	0%	-6%[11.4 µM]
CO[C@H]1C[C@@H](O[C@@H]2[C@H](C)[C@H](O[C@@H]3O[C@@H](C)C[C@@H](N(C)C)[C@@H]3O)[C@H](C)C[C@]3(CO3)C(=O)[C@H](C)[C@H](O)[C@H](C)[C@H](C)OC(=O)[C@@H]2C)O[C@@H](C)[C@H]1O	-5%[25.7 µM]	-7%[25.7 µM]	10%[25.6 µM]	x	0%[25.7 µM]	-14%[25.6 µM]
Nc1nonc1-c1nc2ccccc2n1Cc1ccc(Cl)cc1	-5%	3%	16µM*	x	-3%	u
CO[C@H]1COC(=O)C/C=C\[C@@H](C)COC(=O)[C@@H](C)NC(=O)C/C=C\[C@@H]1C	0%[11.5 µM]	11%[11.5 µM]	3%[11.4 µM]	x	-1%[11.5 µM]	3%[11.4 µM]
O=C(O)CN(CCN(CC(=O)O)CC(=O)O)CC(=O)O.[Cu]	-4%[11.5 µM]	5%[11.5 µM]	-8%[11.4 µM]	x	-1%[11.5 µM]	-2%[11.4 µM]
COCCOC(=O)C1=C(C)NC2=C(C(=O)CC(C)(C)C2)C1c1ccc2c(c1)OCO2 (stereo not given)	-11%	-12%	18%	x	-7%	29%
CCN(CC)S(=O)(=O)c1cccc(-c2nnc(SCCOc3ccccc3)o2)c1	-4%	7%	7.9µM*	>77	-1%	u
Cc1ccc(-n2c3c(cc(C(=O)NCc4ccco4)c2=O)C(=O)CC(C)(C)C3)cc1	-5%	19%	21%[11.4 µM]	x	-21%	4µM*
c1coc(Cn2c(-c3ccco3)nc3ccccc32)c1	-4%	-12%	u	>77	-5%	u
CCCCOn1c(C)c(C(=O)OCC)c2c3nonc3ccc21	x	22%	13µM*	>77	u	u
COc1ccc(-c2ccc(-c3noc(-c4cccc(OC)c4)n3)c(OC)n2)cc1	-5%	3%	u	6*	-3%	u
SMILES	Caspase-1 inhib	ERK AVP inh	HEK293 cAMP cs	GBA activity	Casp7 inh	TSHR agonist
Cc1ccc(Cn2c3ccccc3c3cn[nH]c(=O)c32)cc1	-1%	-18%	u	x	-4%	u
N#Cc1c(N)sc(=S)c2c1CCN(Cc1ccccc1)C2	x	-1%	1%	x	13µM*	-14%
CCCc1ccc(S(=O)(=O)NCCc2ccncc2)cc1	0%	-4%	11%	7.1*	-3%	6%[11.4 µM]
Nc1nc(CSc2n[nH]c(-c3ccccc3)n2)nc(Nc2ccccc2)n1	-1%	25µM*	14%	i	-2%	-5%
COc1ccc(S(=O)(=O)Cc2ccc(C(=O)N3CCN(c4ccc(Cl)cc4)CC3)o2)cc1	-11%	u	18%	x	-2%	20µM*
CSCCC(NC(=O)c1ccccc1)c1nc(-c2ccccc2)no1 (stereo not given)	-2%	-1%	16µM*	x	0%	u
O=C(NCCN1CCOCC1)NC1(C(F)(F)F)Oc2ccc(Cl)cc2O1 (stereo not given)	1%	22%	-1%	9.8*	0%	-3%
COc1ccccc1-c1ccc2ncnc(NCc3cccnc3)c2c1	1%	6%	u	x	1%	u
c1nc(NC2CC2)c2cc(-c3ccoc3)ccc2n1	-5%	u	-4%	x	-12%	7%
N#CCCn1c(=O)c(CCc2ccccc2)nc2cnc(Oc3ccccc3)nc21	-5%	-14%	u	x	-5%	u
COC(=O)c1[nH]c2ccc(C)cc2c1NC(=O)CN1CCN(c2ccc(F)cc2)CC1	-2%	-18%	-1%	>77	-2%	-3%
COC(=O)c1ccc(NC(=O)c2ccc(CN3CCOCC3)cc2)cc1	0%	u	11%	x	-1%	15%
CCOc1cccc(C(=O)Nc2cccc(-c3nc4ncccc4o3)c2C)c1	-2%	13µM*	u	>77	0%	u
COC(=O)c1cc2c(C)nn(-c3ccccc3)c2s1	-4%	1%	30%	x	3%	16%
O=C(NCCN1CCOCC1)c1ccc(-n2c(=O)c(=O)[nH]c3ccccc32)cc1	-5%	x	-11%	x	-1%	-7%
COc1cccc(C(=O)NC2=NCCS2)c1OC	0%	0%	-3%	x	1%	-5%
COC(=O)c1cc(CSc2nc3ccc(C)cc3[nH]2)oc1C	-2%	-27%	20µM*	>77	-1%	u
CCOc1ccc(-c2nc(C#N)c(NCc3ccc4c(c3)OCO4)o2)cc1	1%	u	6%	x	-6%	x
O=C(c1ccccc1)[C@@H]1O[C@H]1c1ccc(-c2ccccc2)cc1	1%	5%	17%	x	-2%	25%
COCCOC(=O)c1c(C)oc2ccc(OCc3cc(C(=O)OC)oc3C)cc12	-3%	2%	25µM*	>77	-1%	u
O=C(CSc1nnc(-c2cccs2)n1Cc1ccco1)Nc1ccc2c(c1)OCO2	-1%	-17%	u	>77	-2%	u
